Our source for the outcome and Potency values is PubChem BioAssay (Tox21).

The source made the active and inactive calls. Unless noted, calls come from the whole dose curve; as a rule, active = well fitted curve in the direction sought with a large enough effect in the repeat runs; inconclusive = weak or mixed curves; inactive = no such curve, though single readings can be large; an effect the other way counts as inactive or inconclusive.

The subject of experiment [1] is thyroid hormone receptor (rat, GH3 cells). Briefly: qHTS assay to identify small molecule agonists of the thyroid receptor (TR) signaling pathway (AID 743066; calls by dose curve). In general terms: In qHTS, concentration-response curves come from the screen itself.
Experiment [2] has as its target Estrogen receptor (Homo sapiens) (UniProt P03372). Briefly: qHTS assay to identify small molecule antagonists of the estrogen receptor alpha (ER-alpha) signaling pathway (AID 743069; active = well fitted curve in the direction sought with a large enough effect in the signal ratio in the repeat runs, not every such curve was filed as active; inconclusive = weak or mixed curves, or effect the other way; inactive = no such curve, though single readings can be large or run the other way; the % refers to the signal ratio). The procedure, abridged: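 Estradiol-stimulated ER-alpha-UAS-bla HEK293 cells, 18 hr compound exposure at 37C. LiveBLAzer B/G substrate, 2 hr RT, fluorescence read.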
The nature of experiment [3]: qHTS assay to identify small molecule antagonists of the estrogen receptor alpha (ER-alpha) signaling pathway - cell viability counter screen (AID 743074; calls by dose curve;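 note: HEK293 cells carrying ER-alpha-UAS-bla reporter stimulated with 17beta-estradiol; nearly all actives have a fitted effect of over 45% in size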).
Experiment [4] concerns the target Estrogen receptor (Homo sapiens) (UniProt P03372). The experiment in a line: qHTS assay to identify small molecule agonists of the estrogen receptor alpha (ER-alpha) signaling pathway (AID 743075; calls by dose curve;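 note: HEK293 GripTite cells with ER-alpha and UAS-driven beta-lactamase reporter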; note: potency is the fitted concentration of half-maximal effect).
For experiment [5] the target is unchanged. The experiment in a line: qHTS assay to identify small molecule agonists of the estrogen receptor alpha (ER-alpha) signaling pathway using the BG1 cell line (AID 743079). Note: nearly all actives have a fitted effect of over 20% in size. Note: potency is the fitted concentration of half-maximal effect. To be noted: BG1Luc4E2 cells, ERE-luciferase agonist, 22 h; activation: at 70.3 µM (top of the series).
The nature of experiment [6]: qHTS assay to identify small molecule antagonists of the estrogen receptor alpha (ER-alpha) signaling pathway using the BG1 cell line (AID 743080; calls by dose curve;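 note: BG1 cells stimulated with 17beta-estradiol alongside compound; nearly all actives have a fitted effect of over 25% in size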; note: potency is the fitted concentration of half-maximal effect). The procedure, abridged: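 Quantitative HTS on the Tox21 10K library: BG1 cells with endogenous ER-alpha and ERE-luciferase reporter, 17beta-estradiol stimulation, 21.5 h compound exposure, luminescence endpoint with parallel fluorescence cytotoxicity counter-read.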

Experiment [7] is described as follows: qHTS assay to identify small molecule antagonists of the estrogen receptor alpha (ER-alpha) signaling pathway using the BG1 cell line - cell viability counter screen (AID 743081).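 Note: compound given together with 17beta-estradiol as the ER stimulus; nearly all actives have a fitted effect of over 45% in size.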
A further experiment addresses Aromatase (Homo sapiens) (UniProt P11511). Briefly: qHTS assay to identify aromatase inhibitors (AID 743083). Note: nearly all actives have a fitted effect of over 55% in size. Note: potency is the fitted concentration of half-maximal effect.
Experiment [8] can be described thus: qHTS assay to identify aromatase inhibitors - cell viability counter screen (AID 743084).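 Note: cells stimulated with testosterone during compound exposure; nearly all actives have a fitted effect of over 55% in size.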
A short description of experiment [9]: qHTS assay to identify small molecule antagonists of the thyroid receptor (TR) signaling pathway (AID 743065). Note: nearly all actives have a fitted effect of over 55% in size. Note: potency is the fitted concentration of half-maximal effect. In outline:
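GH3.TRE-Luc rat pituitary cells carrying two TR response elements driving luciferase were plated for 4 h, given compound plus 1 nM T3 (final), and incubated 23.5 h at 37 C. ONE-Glo luminescence measured reporter inhibition; CellTiter-Fluor fluorescence tracked cytotoxicity.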

Sequence of Estrogen receptor (Homo sapiens) (P03372 whole entry, looked up): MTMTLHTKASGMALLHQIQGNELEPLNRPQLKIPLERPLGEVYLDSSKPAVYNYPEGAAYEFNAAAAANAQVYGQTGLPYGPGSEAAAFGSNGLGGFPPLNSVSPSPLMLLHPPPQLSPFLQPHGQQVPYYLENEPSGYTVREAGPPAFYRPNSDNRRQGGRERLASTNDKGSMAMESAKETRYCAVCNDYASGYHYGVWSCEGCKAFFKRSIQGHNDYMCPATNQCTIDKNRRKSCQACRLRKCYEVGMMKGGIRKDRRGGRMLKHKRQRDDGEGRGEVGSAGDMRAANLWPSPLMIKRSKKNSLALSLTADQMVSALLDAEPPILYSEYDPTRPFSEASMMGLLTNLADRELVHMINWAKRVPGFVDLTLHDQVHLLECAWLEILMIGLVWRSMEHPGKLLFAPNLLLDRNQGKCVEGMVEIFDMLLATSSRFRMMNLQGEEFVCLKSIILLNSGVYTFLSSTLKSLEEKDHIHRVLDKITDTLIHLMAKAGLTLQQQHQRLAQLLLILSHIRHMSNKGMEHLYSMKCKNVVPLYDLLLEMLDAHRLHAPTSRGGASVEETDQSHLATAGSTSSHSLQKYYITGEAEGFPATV
Sequence of Aromatase (Homo sapiens) (P11511 whole entry, looked up): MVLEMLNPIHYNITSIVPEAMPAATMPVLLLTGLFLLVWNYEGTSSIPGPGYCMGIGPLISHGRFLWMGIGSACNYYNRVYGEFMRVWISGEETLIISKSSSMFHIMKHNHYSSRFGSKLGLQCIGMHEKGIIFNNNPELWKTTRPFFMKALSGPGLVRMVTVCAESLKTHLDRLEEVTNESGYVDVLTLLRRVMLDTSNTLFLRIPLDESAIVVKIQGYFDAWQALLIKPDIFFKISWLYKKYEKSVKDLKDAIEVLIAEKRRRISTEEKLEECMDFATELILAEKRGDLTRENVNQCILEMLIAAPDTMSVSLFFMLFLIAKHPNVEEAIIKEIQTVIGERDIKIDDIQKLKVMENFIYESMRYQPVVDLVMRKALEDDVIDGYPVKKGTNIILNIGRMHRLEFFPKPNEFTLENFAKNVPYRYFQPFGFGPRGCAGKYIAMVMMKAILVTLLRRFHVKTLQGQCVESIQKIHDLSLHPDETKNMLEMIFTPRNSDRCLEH

In the case of `CCCCCCCCCCCCCCC[C@H](O)[C@@H](N)CO`, the result in experiment [1] was inactive. For the same molecule, the Potency result in [2], in experiment [3], in [4], in experiment [5], in experiment [6] and in experiment [7] was “inactive” each time. In addition, the Potency entry (in the experiment with Aromatase (Homo sapiens); in experiment [8]) was “inactive” in each case.
Turning to `CCCCN(CCCC)C(=S)SSC(=S)N(CCCC)CCCC`, the Potency entry in [9], in experiment [2], in experiment [4], in experiment [5], in experiment [6] and in [7] was “inactive” throughout. For the same molecule, the Potency result (with Aromatase (Homo sapiens); in [8]) was “inactive” in each case.
`C=CC(C)(O)CCCC(C)CCCC(C)CCCC(C)C` (centres undefined): the Potency entry in [9], in experiment [2], in experiment [3], in [4], in experiment [5] and in [7] was “inactive” in each case. Further, the Potency result (with Aromatase (Homo sapiens); in experiment [8]) was “inactive” each time.
Regarding `CCCCC1C(=O)N(c2ccccc2)N(c2ccc(O)cc2)C1=O` (centres undefined), the Potency in experiment [9] was 3.2 µM (active). Moreover, the Potency result (in [3]; in experiment [7]; with Aromatase (Homo sapiens)) was “inactive” each time.
On to `CCOc1cc(N)c(Cl)cc1C(=O)NCC1CN(Cc2ccc(F)cc2)CCO1` (centres undefined), for which the result in experiment [1] was inactive. The Potency entry in experiment [2], in [3], in experiment [4], in experiment [5], in experiment [6] and in experiment [7] was “inactive” throughout. Also, the Potency entry (in the experiment with Aromatase (Homo sapiens); in experiment [8]) was “inactive” throughout.
`CC1=C(/C=C/C(C)=C\C=C\C(C)=C\C(=O)O)C(C)(C)CCC1`: the Potency entry (in experiment [9]; in experiment [3]; in [4]; in experiment [7]; with Aromatase (Homo sapiens)) was “inactive” throughout. In experiment [6], the Potency is 0.243 µM (active).
`C[Si](NC1CCCCC1)(NC1CCCCC1)NC1CCCCC1`: the result in experiment [1] was inactive. Moreover, the Potency entry in experiment [2], in [3], in experiment [4], in [5], in experiment [6] and in experiment [7] was “inactive” in each case. For the same molecule, the Potency result (in the experiment with Aromatase (Homo sapiens); in experiment [8]) was “inactive” throughout.
As to `CSc1ccc(Oc2ccc(S(N)(=O)=O)cc2CN(C)C)cc1C`, the Potency in experiment [9] was 27.3 µM (active). For the same molecule, the Potency result in experiment [4], in experiment [7] and in experiment [8] was “inactive” throughout.
Consider `C=CC(C)(C)CC(=O)OC`, for which the Potency entry in experiment [9], in experiment [3] and in experiment [7] was “inactive” each time.
For the molecule `CCCCCCCCCCOS(=O)(=O)O`, the outcome in [1] was inactive. Besides, the Potency entry (in [3]; in [4]; in [5]; in experiment [7]; with Aromatase (Homo sapiens); in experiment [8]) was “inactive” throughout.
For the molecule `COc1ccc(C(=O)c2cccc(O)c2)c(OC)c1`, in experiment [1], the call was inactive. In addition, the Potency result (in experiment [2]; in [3]; in [7]; with Aromatase (Homo sapiens)) was “inactive” in each case. Further, the Potency was 24.5 µM [activator] (active) in experiment [4], 6.84 µM (active) in [5] and 68.5 µM (active) in experiment [6].
In the case of `CN(C)CCOC1=Cc2ccccc2Sc2ccc(Cl)cc21`, in [9], the Potency was 9.44 µM (active). Also, the Potency result in experiment [4], in [5], in [6] and in experiment [7] was “inactive” throughout.
Regarding `Cc1nc2ccccn2c(=O)c1CCN1CCC(C(=O)c2ccc(F)cc2)CC1`, the call in experiment [1] was inactive. Further, the Potency entry (in experiment [2]; in [3]; in experiment [4]; in experiment [5]; in [7]; with Aromatase (Homo sapiens)) was “inactive” throughout. In addition, the Potency entry in experiment [8] is “inactive”.
Consider `CO[C@@]12[C@H](COC(N)=O)C3=C(C(=O)C(C)=C(N)C3=O)N1C[C@@H]1N[C@@H]12`, for which the Potency is 1.33 µM (active) in experiment [9] and 29.8 µM (active) with Aromatase (Homo sapiens).
As for `C[C@@H]1C[C@H]2[C@@H]3CCC4=CC(=O)C=C[C@]4(C)[C@@]3(F)[C@@H](O)C[C@]2(C)[C@H]1C(=O)CO`, the outcome in [1] was inactive. Further, the Potency result (in experiment [3]; in [7]; in the experiment with Aromatase (Homo sapiens); in experiment [8]) was “inactive” each time.
On to `CC[C@H](NC(=O)c1cc(F)ccc1NS(=O)(=O)c1cccc2cccnc12)c1ccccc1`, for which, in experiment [1], the call was inactive. The Potency entry (in [3]; in experiment [4]; in experiment [5]; in [7]; with Aromatase (Homo sapiens); in experiment [8]) was “inactive” each time.
On to `Cc1ccc(S)cc1`, for which the Potency result (in experiment [4]; in experiment [5]; in [6]; in experiment [7]; with Aromatase (Homo sapiens); in experiment [8]) was “inactive” in each case.
For the molecule `NC(=O)Cn1c(=O)cc(CCN2CCN(c3nccc4sccc34)CC2)c2ccc(F)cc21`, the Potency entry (in [3]; in experiment [4]; in experiment [6]; in [7]; with Aromatase (Homo sapiens); in [8]) was “inactive” in each case.
With `NC(=O)Nc1ccc(Cl)c(Cl)c1`, the molecule was called inactive in experiment [1]. For the same molecule, the Potency result (in experiment [3]; in experiment [7]; with Aromatase (Homo sapiens); in experiment [8]) was “inactive” throughout.
Consider `O=C(O)c1snc(Cl)c1Cl`, for which the molecule was called inactive in experiment [1]. Besides, the Potency entry (in [3]; in experiment [7]; in the experiment with Aromatase (Homo sapiens); in experiment [8]) was “inactive” each time.
Consider `C=CC(=O)NCOCC(C)C`, for which the Potency entry (in [3]; in experiment [7]; in the experiment with Aromatase (Homo sapiens); in [8]) was “inactive” throughout.
`CN1CCCN=C1/C=C/c1cccs1`: the figures for the Potency in experiment [4] and in experiment [5] were 23.9 µM [inconclusive] (active) and 7.5 µM (active), respectively. Also, the Potency result (in [7]; with Aromatase (Homo sapiens); in experiment [8]) was “inactive” in each case.
As to `O=C(N/N=C/c1ccc([N+](=O)[O-])o1)c1ccc(O)cc1`, the molecule was classed as inactive in experiment [1]. For the same molecule, the Potency entry in [3] and in experiment [4] was “inactive” in each case. In addition, the Potency with Aromatase (Homo sapiens) is 10.1 µM (active).
Take `N#C[C@@H]1C[C@@H]2C[C@@H]2N1C(=O)[C@@H](N)C12CC3CC(CC(O)(C3)C1)C2`: the Potency entry (in [3]; in experiment [4]; in [5]; in [6]; in [7]; with Aromatase (Homo sapiens)) was “inactive” in each case. Moreover, the Potency result in experiment [8] is “inactive”.
